Bioassay records: PubChem BioAssay, The Scripps Research Institute Molecular Screening Center
Rows were chosen to be rich in hits. Some 2.9% of all compounds tested hit in one or more screens of this group.
PLC-beta3 inh = blocks human PLC-beta3 enzyme activity; inhibition, % at 12.2 µM; 370,000 tested, 0.18% active; Purified PLC-beta3, fluorogenic substrate, fluorescence; Q01970; in the data active = inhibition above about 11%;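 also: 0% = median of compound wells on plate and 100% = full blocker control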
KLK7 zymogen act = activates the human kallikrein-7 zymogen; purified proKLK7, EDANS-DABCYL substrate fluorescence; 100% is mature enzyme control, 0% vehicle; activation, % at 7 µM; 370,000 tested, 0.9% active; AID 652039;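 active = activation above the mean of all tested compounds plus 3 SD, computed per campaign excluding outliers beyond control limits, cut at about 13% in these data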
ADAM17 inh = ADAM17 inhibition, QFRET primary screen; 370,000 tested, 0.83% active; recombinant ADAM17, EDANS/DABCYL FRET peptide cleavage; AID 720648; inhibition, % at 6.95 µM; P78536;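 active = inhibition above the mean of compounds lying between control limits plus 3 SD, set per campaign, cut at about 8.5% in these data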;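 also: 0% = DMSO-only wells as the low control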
PLCg1 inh = PLC-gamma1 (human) inhibition, primary screen | P19174 | purified PLC-gamma1, fluorogenic substrate, fluorescence | inhibition, % at 12.2 µM | 370,000 tested, 0.84% active | AID 720700; in the data active = inhibition above about 9.5%
ADAM10 inh = inhibits human ADAM10; inhibition, % at 7 µM; 370,000 tested, 0.62% active; recombinant ADAM10, EDANS/DABCYL FRET peptide cleavage, 3 h; AID 720582;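 active = inhibition above a per-campaign cutoff equal to the mean of compounds falling between control-based bounds plus 3 SD, cut at about 20% in these data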;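 also: 0% = DMSO wells while the 100% control is not disclosed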
Starred values were filed as active, the others as inactive; i = inactive.

SMILES | PLC-beta3 inh | KLK7 zymogen act | ADAM17 inh | PLCg1 inh | ADAM10 inh
O=C(C1=C[C@H](c2csc3ccccc23)C[C@H](OCc2ccc(CO)cc2)O1)N1CCN(Cc2ccc3c(c2)OCO3)CC1 | 1 | 1 | 8 | 4 | 21*
O=C1C(=Cc2ccco2)CCC1=Cc1ccco1 | -4 | 0 | -6 | 11* | -12
CCCN(CCC)CCCNC(=O)c1cc2cc3ccc(OC)cc3nc2o1 | i | 61* | i | i | i
COCCCNC(=S)N1CCN(c2nc(-c3ccc(Cl)cc3)cs2)CC1 | -4 | 0 | 3 | 0 | 10
C[C@]12c3[nH]c4cc(-c5ccco5)ccc4c3CCN1C(=O)[C@@H](CC(=O)NCCc1ccccn1)C[C@@H]2C(=O)N1CCCCC1 | i | 178* | -159 | i | i
CCCCCn1c(SCC(=O)CC(=O)OCC)nc2cc(C(=O)N3CCC(C(N)=O)CC3)ccc2c1=O | -18 | 1 | -6 | -9 | 1
O=C1OC(Nc2cc(Br)cc3cccnc23)c2ccccc21 (stereo not given) | -24 | 1 | -1 | 11* | -11
CC(C)CCN=CC1=C(O)CC(c2ccccc2)CC1=O (stereo not given) | -2 | 0 | -1 | -2 | -4
Cc1sc2ncn(CC(=O)NCC3COc4ccccc4O3)c(=O)c2c1S(=O)(=O)N1CCCCC1 (stereo not given) | -1 | 0 | -4 | 2 | 1
O=C(O)c1cnn2c(C(F)F)cc(C(F)F)nc12 | 0 | 1 | 5 | 6 | 2
COc1ccc(C2Nc3ccccc3C(=O)N2Cc2ccccc2)cc1COc1ccccn1 (stereo not given) | -338 | 1 | -250 | -290 | i
CC[C@]1(c2ccccc2)C(=O)N(C(=O)OC)N1C(=O)OC | 9 | 1 | 10* | 9 | 9
CC[C@]12c3[nH]c4ccc(OC)cc4c3CCN1C(=O)C(CC(=O)NCc1cccc(C(F)(F)F)c1)C[C@@H]2C(=O)N1CCN(C(=O)c2ccco2)CC1 (stereo not given in full) | 5 | -1 | 6 | 11* | 15
Cc1c(Cl)c([N+](=O)[O-])nn1CC(=O)N1CCCC1 | 5 | -1 | -2 | 0 | 1
CCOC(=O)/C(=N/Nc1ccc(C)cc1)S(=O)(=O)c1ccc(Cl)cc1 | 6 | 0 | 0 | 2 | 10
CN(c1ccccc1C(=O)O)S(=O)(=O)c1ccc2c3c(cccc13)C(=O)N2 | -67 | 0 | -21 | -40 | -62
Cc1cc(NC(=O)C2CCCC2)n(-c2nc3ccccc3[nH]2)n1 | 5 | 1 | 6 | 11* | 17
COc1ccc(S(=O)(=O)/N=C2\C=C(Nc3ccc(O)cc3)C(=O)c3ccccc32)cc1 | 4 | 1 | 7 | 18* | 20
CCOC(=O)COc1ccc(/C=C/[N+](=O)[O-])c(OCC(=O)OCC)c1 | -3 | 0 | 9.1* | -3 | 9
COCC(=O)OC1CCn2c1nc1c2C(=O)C(C)=C(NC(C)=O)C1=O (stereo not given) | 6 | 0 | -2 | 14* | -3
FC(F)(F)c1nc(NCc2cccnc2)c2ccccc2n1 | -4 | 0 | 2 | 3 | 7
Cc1ccc(N2C(=O)C3C(C2=O)N2C(c4cccs4)C4C(=O)N(c5ccc(C)cc5)C(=O)C4N2C3c2cccs2)cc1 (stereo not given) | -18 | -2 | 13* | 9 | 12
COc1cc(C(C)=O)ccc1OC(=O)C(C)N1C(=O)c2ccccc2C1=O (stereo not given) | 7 | 0 | 1 | 2 | 8
O=C(CSc1ccc([N+](=O)[O-])cn1)Nc1nccs1 | -3 | 0 | -2 | 4 | 4
COc1ccc(-c2csc(NC(=O)C3CCCCN3S(=O)(=O)c3ccccc3)n2)cc1 (stereo not given) | 3 | 0 | 10* | 6 | 15
SMILES | PLC-beta3 inh | KLK7 zymogen act | ADAM17 inh | PLCg1 inh | ADAM10 inh
CCC(C)SCc1nc2ccccc2[nH]1 (stereo not given) | -9 | -1 | -2 | -1 | -22
CC1=CCC2C(=O)N(c3cccc(C(=O)Nc4ccc(Cl)cc4)c3)C(=O)C2C1 (stereo not given) | -3 | 0 | 6 | 8 | 4
CCNC(=O)COC(=O)COc1ccc(Cl)cc1C | 0 | -1 | -1 | 0 | -9
O=C(COc1ccccc1)NCCSCc1ccc(Cl)cc1 | 0 | -1 | 8.6* | 0 | 0
O=C(CCCN1C(=O)/C(=C\c2ccccc2)SC1=S)Nc1ccc(O)cc1 | -3 | 0 | 5 | 2 | 24*
Cc1c(C(=O)Nc2cccc(N(C)S(C)(=O)=O)c2)cccc1[N+](=O)[O-] | 14* | 0 | 7 | 14* | 6
CCC(C)[C@H](NC(=O)OC(C)(C)C)c1nnc(SCc2c(C)[nH]c(=O)[nH]c2=O)o1 (stereo not given in full) | 2 | 0 | -6 | 1 | 1
